# Measured values published in PubChem BioAssay (Tox21).
# Records with an inconclusive call do not appear. Entries that show only a call come without a potency. Active and inactive are the calls of the source. Calls follow the shape of the dose curve; as a rule, active = well fitted activation curve with a large enough effect in the repeat runs; inconclusive = weak or mixed curves; inactive = no such curve, though single readings can be large or run the other way.
# Assay: qHTS assay for small molecules that induce genotoxicity in human embryonic kidney cells expressing luciferase-tagged ATAD5 (AID 651632); also: nearly all actives have a fitted effect of over 15% in size
# Details: HEK293T ATAD5-luciferase induction, 16 h; series mostly up to 83.3 µM
# Description: U.S. Tox21 Program National Center for Advancing Translational Sciences [NCATS] NIH Chemical Genomics Center [NCGC] U.S. Environmental Protection Agency [EPA] National Institutes of Environmental Health Sciences [NIEHS] National Toxicology Program [NTP] U.S. Food and Drug Administration [FDA] Tox21 Assay Overview: As cancer cells divide rapidly and during every cell division they need to duplicate their genome by DNA replication. The failure to do so results in the cancer cell death. Based on this concept, many chemotherapeutic agents were developed but have limitations such as low efficacy and severe side effects etc. A new cell based assay was developed to find the compounds that effectively block DNA replication either by directly damaging DNA or by inhibiting other cellular mechanisms. Enhanced Level of Genome Instability Gene 1 (ELG1; human ATAD5) protein levels increase in response to various types of DNA damage. Using a luciferase reporter-gene tagged with ATAD5, a cell-based assay [developed by Kyungjae Myung, NHGRI, NIH] was used to measure the induction of ATAD5 in human embryonic kidney cells (HEK293T). So, increase in luciferase activity can be used to identify the compounds that cause genetic stress.
# Tox21 Assay Protocol Summary: For genotoxicity screening, 2,000 cells in 5 uL/well were dispensed into white, solid-bottom 1536-well plates using a Multidrop Combi (Thermo Scientific) dispenser. Following transfer of 23 nL compound or DMSO vehicle by a pin tool, the plates were incubated 16 hr at 37C and 5% CO2. 5 ul Amplite (AAT Bioquest, Inc.) was then added to each plate and following 30 min incubation at room temperature, luciferase activity was quantified on a ViewLux CCD-based plate reader.
Structure (SMILES),Potency,activation
Cc1ccccc1S(=O)(=O)O,inactive,–
O=C(O)c1ccccc1Cl,inactive,–
O=C(c1ccc(F)cc1)C1CCN(CCn2c(=S)[nH]c3ccccc3c2=O)CC1,inactive,–
CC(CC=O)c1ccccc1 (stereo not given),inactive,–
CC(C)OC(=O)C(C)N(C(=O)c1ccccc1)c1ccc(F)c(Cl)c1 (stereo not given),inactive,–
CC/C=C\CCOC(=O)CC,inactive,–
CCN(CC)CCOC(=O)C(c1ccccc1)C1CCCCC1 (stereo not given),inactive,–
Nc1cccc([N+](=O)[O-])c1,inactive,–
OC(C#CCN1CCCC1)(c1ccccc1)c1ccccc1,inactive,–
CCCCCCCCCCCCCCCCCCOS(=O)(=O)O,inactive,–
OCCN1CCN(CCCN2c3ccccc3C=Cc3ccccc32)CC1,inactive,–
CC1=CC[C@H](C(C)C)C=C1,inactive,–
Cc1ncc(CO)c(C=O)c1O,inactive,–
CCCCCCCCCCCC(=O)OC[C@@H](O)[C@H]1OC[C@H](OCCO)[C@H]1OCCO,inactive,–
C=CCOc1ccccc1OCC(O)CNC(C)C (stereo not given),inactive,–
C[N+]1(CC2COC(c3ccccc3)(C3CCCCC3)O2)CCCCC1 (stereo not given),inactive,–
NC(N)=NCCC[C@H](N)C(=O)O,inactive,–
CCc1c(C(=O)NN2CCCCC2)nn(-c2ccc(Cl)cc2Cl)c1-c1ccc(Br)cc1,inactive,–
C=CCOC(=O)CCC1CCCCC1,inactive,–
c1ccc(-c2ccccn2)nc1,inactive,–

Structure (SMILES),Potency,activation
O=C(Nc1ccc(S(=O)(=O)N2CCOCC2)cc1)c1cc(Cl)ccc1NS(=O)(=O)c1ccc(Cl)s1,inactive,–
CN1C[C@H]2c3ccccc3Oc3ccc(Cl)cc3[C@@H]2C1,inactive,–
Clc1ccc2c(c1)CCc1cccnc1C2=C1CCNCC1,inactive,–
O=C(O)c1ccco1,inactive,–
O=C(CS)Nc1ccccc1,inactive,–
CC(C)Nc1ccc(NC(C)C)c2c1C(=O)c1ccccc1C2=O,inactive,–
O=C(O)CNCC(=O)O,–,0.678% [at 8.08 µM] (inactive)
CCCCCCCCCCCCCCOS(=O)(=O)O,inactive,–
CCOC(=O)NCCOc1ccc(Oc2ccccc2)cc1,inactive,–
COc1cc(Cl)ccc1Oc1ccc(Cl)cc1Cl,inactive,–
C=CC1CC2C=CC1C2 (stereo not given),inactive,–
CCN(CC)c1ccc2c(-c3ccccc3C(=O)O)c3ccc(=[N+](CC)CC)cc-3oc2c1,inactive,–
CC[N+](C)(CC)CCOC(=O)C(O)(c1ccccc1)C1CCCCC1 (stereo not given),inactive,–
CCCCC/C=C\C/C=C\CCCCCCCC(=O)NC(C)c1ccccc1 (stereo not given),inactive,–
C[N+]1(C)CCC(OC(=O)C(O)(c2ccccc2)C2CCCC2)C1 (stereo not given),inactive,–
CC1=CCCC(C)(C)C12CCC(C)O2 (stereo not given),inactive,–
CCOCC(O)COc1ccc(NC(=O)CC[S+](C)C)cc1 (stereo not given),inactive,–
O=C1c2ccccc2S(=O)(=O)N1CCCCN1CCN(c2ncccn2)CC1,inactive,–
COc1ccc(C)cc1[N+](=O)[O-],inactive,–
CC(C)CC(=O)C1C(=O)c2ccccc2C1=O,inactive,–
